Structures are written as SMILES. Calls of active or inactive are those of the source.

The target of one assay is Albumin (Bos taurus) (UniProt P02769). Kind of assay: compounds binding labelled BSA control protein – biochemical, small-molecule microarray, Alexa647 label, 635/667 nm fluorescence, artefact control for SMM control protein annotation, profiling panel (AID 1118).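 Further: score merges 667 nm emission intensity and signal-to-noise per printed compound spot.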 As to conditions: BSA-A647 binding, fluorescence 635 nm, higher = more signal.
Chain of Albumin (Bos taurus) (P02769 whole entry, looked up): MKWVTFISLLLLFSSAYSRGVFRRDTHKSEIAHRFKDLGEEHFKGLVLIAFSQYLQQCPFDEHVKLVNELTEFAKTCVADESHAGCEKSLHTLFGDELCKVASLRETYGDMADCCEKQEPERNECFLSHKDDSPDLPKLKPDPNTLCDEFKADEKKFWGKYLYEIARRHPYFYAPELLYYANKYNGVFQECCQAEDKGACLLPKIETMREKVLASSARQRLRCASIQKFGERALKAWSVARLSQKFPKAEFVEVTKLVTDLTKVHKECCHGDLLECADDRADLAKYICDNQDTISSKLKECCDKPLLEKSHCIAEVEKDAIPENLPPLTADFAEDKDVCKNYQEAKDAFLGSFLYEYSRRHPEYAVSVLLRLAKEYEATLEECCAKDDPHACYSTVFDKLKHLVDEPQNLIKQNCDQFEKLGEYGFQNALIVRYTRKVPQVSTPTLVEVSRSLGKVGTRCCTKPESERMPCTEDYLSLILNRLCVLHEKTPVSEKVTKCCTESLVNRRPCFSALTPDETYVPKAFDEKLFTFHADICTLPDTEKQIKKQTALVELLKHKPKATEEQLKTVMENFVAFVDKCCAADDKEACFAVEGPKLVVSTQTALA
The nature of assay [1]: probe aXIP binding to arrayed compounds – biochemical, NeuroSMM set, 635/667 nm fluorescence, primary screen (AID 1119).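 Further: probe is the protein aXip251-270 applied at 1 µg/mL to compound-printed slides; binding of probe to printed compounds measured as 667 nm fluorescence plus signal to noise.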 As to conditions: small-molecule microarray, higher = more signal, called active from +8 up or from −8 down.
The nature of assay [2]: probe aNOTCH3 binding on compound microarray – biochemical, small-molecule microarray, 635/667 nm fluorescence, primary screen (AID 1120).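 Further: probe is a biotin-tagged antibody raised against NOTCH3 rather than NOTCH3 protein; score merges spot fluorescence near 667 nm with spot signal to noise.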 As to conditions: higher = more signal.
The nature of assay [3]: probe aNOTCH2 binding on compound microarray – biochemical, small-molecule microarray, 635/667 nm fluorescence, primary screen (AID 1121).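 Further: score merges feature fluorescence read at 667 nm with its signal to noise.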 As to conditions: higher = more signal.
The target of assay [4] is Carbonic anhydrase 2 (Homo sapiens) (UniProt P00918). Kind of assay: compounds binding carbonic anhydrase 2 – biochemical, small-molecule microarray, Alexa647-labelled CAII, profiling panel (AID 1122). As to conditions: CAII-A647 binding fluorescence, higher = more signal.
Assay [5] can be described thus: COS7 lysate on small-molecule microarray, probe aHis, 635 nm (AID 1123).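 Further: z-score combines 667nm fluorescence intensity with signal-to-noise per printed compound spot.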 The conditions noted are these: COS7 cell lysate, fluorescence, higher = more signal.
The nature of assay [6]: probe aLAP1 signal on lysate-treated microarray – cell lysate, small-molecule microarray, COS7 lysate, primary screen (AID 1124).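 Further: lysate comes from COS7 cells expressing LAP1 and is applied at 0.3 µg/mL; score merges spot fluorescence near 667 nm with signal-to-noise over triplicate slides.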 As to conditions: probe aLAP1, fluorescence, higher = more signal.
The test system of another assay is Sam68 (KHDRBS1). Put plainly: compounds binding KHDRBS1 protein – biochemical, small-molecule microarray, 635 nm fluorescence, primary screen (AID 1125).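 Further: score merges 667 nm channel intensity with signal to noise over triplicate slides.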 As to conditions: higher = more signal.
In assay [7] the test system is Chordin-like protein 2 (CHRDL2). Put plainly: compounds binding chordin-like 2 – biochemical, small-molecule microarray, 635 nm fluorescence, primary screen (AID 1126).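 Further: printed compound slides probed with Chrdl2 protein at 4 µg/mL for 1 h at 4 C; score merges 667 nm emission intensity with signal to noise over three replicate slides.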 As to conditions: fluorescence 635 nm, higher = more signal.
Assay [8] has as its target Concanavalin-A (Canavalia ensiformis) (UniProt P02866). Kind of assay: compounds binding concanavalin A lectin – biochemical, small-molecule microarray, Alexa647 label, 635 nm, artefact control for SMM control protein annotation, primary screen (AID 1127).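 Further: z combines 667 nm emission intensity with signal-to-noise across three replicate slides.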 The conditions noted are these: ConA-A647 binding fluorescence, higher = more signal.

Chain of Concanavalin-A (Canavalia ensiformis) (P02866 whole entry, looked up): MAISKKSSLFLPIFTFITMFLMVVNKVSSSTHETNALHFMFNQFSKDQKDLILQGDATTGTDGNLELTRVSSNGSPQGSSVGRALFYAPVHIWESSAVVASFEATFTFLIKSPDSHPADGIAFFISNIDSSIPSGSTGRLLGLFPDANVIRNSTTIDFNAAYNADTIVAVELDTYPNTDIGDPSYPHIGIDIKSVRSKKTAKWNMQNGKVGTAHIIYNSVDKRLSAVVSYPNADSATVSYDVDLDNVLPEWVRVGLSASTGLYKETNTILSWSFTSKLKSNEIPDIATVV

For the molecule `C=C(CCCC)/C(=C/C[C@H](OC(C)=O)c1ccc(OCCO)cc1)c1cc(C(=O)OC)ccc1OC`, the composite z-score is 0.891 with Albumin (Bos taurus); 0.0297 in assay [2]; -0.0743 in assay [3]; 0.663 in assay [4]; 1.49 in assay [5]; 0.561 in assay [6]. The composite z-score in the assay with Sam68 (KHDRBS1) is 1.17; in [7] it was -0.15; in [8] it was 0.366. In [1], the composite Z-score was 0.414 (inactive).
For the molecule `CC1(C)C(=O)C(c2ccccc2)=C2CN3C(=O)N(CCc4ccccc4)C(=O)C3(Cc3ccc(C(F)(F)F)cc3)C=C21` (stereo not given), the composite z-score worked out at 0.925 in the assay with Albumin (Bos taurus); 0.561 in assay [2]; 0.306 in assay [3]; 0.581 in [4]; 2.1 in assay [5]; 0.014 in [6]. For the same molecule, the composite z-score in the assay on Sam68 (KHDRBS1) was 0.764; in assay [7], -1.06; in assay [8], 0.702. Moreover, the composite Z-score in [1] was -0.301 (inactive).
As to `Cc1ccc(S[C@]2(C(=O)NC(C)C)CC(=O)N(Cc3ccccc3Cl)[C@@H]2c2ccc(CO)cc2)cc1`, the composite z-score with Albumin (Bos taurus) was 0.29; in assay [2], -0.294; in assay [3] it was -0.146; in assay [4] it was 0.717; in assay [5] it was 0.634; in assay [6] it was 0.542. For the same molecule, the composite z-score in the assay with Sam68 (KHDRBS1) was -1.21; in assay [7], -1.85; in assay [8], -0.744. Moreover, the composite Z-score in assay [1] was 0.0728 (inactive).
Take `CCOC(=O)C[C@H]1[C@H](OC(=O)c2ccc(-c3ccccc3)cc2)[C@@H](NC(=O)Cc2ccc(OC)cc2)c2cc(OCCCO)ccc2N1C(=O)Cc1ccc(OC)cc1`: the composite z-score in the assay with Albumin (Bos taurus) was 0.793; in [2], -0.0647; in assay [3], -0.112; in [4] it was -0.0866; in assay [5], 0.584; in [6] it was 0.234. Further, the composite z-score in the assay on Sam68 (KHDRBS1) was 0.496; in assay [7], -0.565; in [8] it was -0.0542. The composite Z-score in assay [1] was -0.263 (inactive).
Turning to `O=C1O[C@H](c2ccccc2)[C@H](c2ccccc2)N2[C@H]1[C@@H](C(=O)Nc1nc3ccccc3s1)[C@]1(C(=O)Nc3ccc(C#CC4=CCCCC4)cc31)[C@H]2c1ccc(O)cc1`, the composite z-score with Albumin (Bos taurus) is 0.658; in assay [2] it was 0.278; in [3], -0.117; in assay [4] it was 0.185; in assay [5], 2.16; in assay [6], -0.0648. For the same molecule, the figures for the composite z-score (in the assay with Sam68 (KHDRBS1); in assay [7]; in assay [8]) were 1.3, -0.12 and 0.973, respectively. Besides, the composite Z-score in [1] is 0.156 (inactive).
Turning to `COC(=O)[C@@]1(Cc2ccccc2CN=[N+]=[N-])N=C(c2ccc(OCCCO)cc2)O[C@H]1c1ccccc1`, the composite z-score with Albumin (Bos taurus) worked out at 0.0186; in [2] it was 0.177; in assay [3], 0.0919; in [4], 0.645; in assay [5], 2.52; in [6], 0.717. Besides, the figures for the composite z-score (in the assay with Sam68 (KHDRBS1); in assay [7]; in [8]) were 0.711, 0.4 and 0.686, respectively. Also, the composite Z-score in assay [1] was 0.951 (inactive).
In the case of `CC(C)N1CC=CC23O[C@@H]4/C=C\CCCOC(=O)C4[C@H]2C(=O)N(CCCCCCO)[C@@H]3C1=O` (stereo not given in full), the composite z-score with Albumin (Bos taurus) was -0.616; in assay [2], -0.277; in [3], -0.0895; in assay [4], 0.938; in assay [5], 1.28; in [6] it was 1.14. The composite z-score is 0.223 in the assay on Sam68 (KHDRBS1), -1.26 in [7] and -1.02 in assay [8]. Moreover, in assay [1], the composite Z-score is 0.379 (inactive).
As to `O=C1C2C=CC(C(O)C=Cc3ccc([N+](=O)[O-])cc3)N(Nc3ccccc3)C2C(=O)N1c1ccccc1` (stereo not given), the composite z-score was determined as 0.859 with Albumin (Bos taurus); 0.346 in assay [2]; 0.0167 in assay [3]; 0.713 in assay [4]; 2.05 in [5]; 0.276 in [6]. Further, the values for the composite z-score (in the assay with Sam68 (KHDRBS1); in assay [7]; in [8]) were 1.24, -0.0982 and 1.1, respectively. The composite Z-score in assay [1] is 0.075 (inactive).
With `Cc1ccc(C(C)CC(O)C2C=CC3C(=O)N(c4ccccc4)C(=O)C3N2Nc2ccc(C#N)cc2)o1` (stereo not given), the composite z-score with Albumin (Bos taurus) is 1; in assay [2], 0.0744; in [3], 0.115; in [4] it was 0.707; in assay [5], 3.21; in assay [6], 0.825. In addition, the composite z-score is 1.29 with Sam68 (KHDRBS1), -0.387 in [7] and 1.16 in [8]. In addition, the composite Z-score in [1] was -0.102 (inactive).
As for `COCCCNC(=O)[C@@]1(Sc2ccc(C)cc2)CC(=O)N(Cc2ccccc2Cl)[C@@H]1c1ccc(CO)cc1I`, the composite z-score with Albumin (Bos taurus) was 0.7; in assay [2], -0.145; in assay [3], -0.178; in assay [4], 0.809; in assay [5], 0.658; in assay [6], -0.47. Besides, the results for the composite z-score (in the assay on Sam68 (KHDRBS1); in [7]; in assay [8]) were -1.22, -1.05 and -0.556, respectively. Moreover, the composite Z-score in [1] was -0.0202 (inactive).
Regarding `O=C1OCC=C[C@H]2OC34C=CCN(c5ccc6ccccc6c5)C(=O)[C@H]3N(CCCCCO)C(=O)[C@@H]4[C@@H]12` (stereo not given in full), the composite z-score with Albumin (Bos taurus) was 0.712; in [2], -0.292; in assay [3], -0.0176; in [4], 0.309; in assay [5], 1.25; in [6], -0.148. For the same molecule, the composite z-score with Sam68 (KHDRBS1) is -0.702; in [7] it was -1.27; in [8], -0.388. Further, the composite Z-score in assay [1] is -0.834 (inactive).
With `O=C(O)[C@@H]1C[C@@H]2C(=O)N3CCC[C@H]3C(=O)N2[C@@H]1c1cccc(OCCO)c1`, the composite z-score was 0.778 with Albumin (Bos taurus); 1.56 in assay [2]; 1.07 in assay [3]; 0.849 in assay [4]; 4.04 in [5]; 1.04 in assay [6]. Further, the figures for the composite z-score (in the assay with Sam68 (KHDRBS1); in assay [7]; in assay [8]) were 1.33, 1.11 and 1.24, respectively. In addition, in [1], the composite Z-score is 2.44 (inactive).
With `Cc1cccc([C@H]2C[C@H]3C(I)=C[C@@H]2C(=O)[C@]32CO2)c1`, the composite z-score with Albumin (Bos taurus) is -0.883; in assay [2] it was -0.199; in [3] it was -0.112; in [4] it was 0.0705; in assay [5], -0.55; in [6], 0.466. For the same molecule, the figures for the composite z-score (in the assay with Sam68 (KHDRBS1); in [7]; in assay [8]) were -0.5, 0.645 and -0.478, respectively. Besides, the composite Z-score in assay [1] is 0.694 (inactive).
`NC(=O)NCC#Cc1ccc2c(c1)[C@]1(C(=O)N2)[C@H](C(=O)N2CCN(c3ncccn3)CC2)[C@H]2C(=O)O[C@H](c3ccccc3)[C@H](c3ccccc3)N2[C@@H]1c1ccc(OCCO)cc1`: the composite z-score with Albumin (Bos taurus) is 0.003; in assay [2], 0.127; in assay [3], -0.084; in [4], 0.236; in assay [5], 0.944; in assay [6] it was 0.241. The values for the composite z-score (with Sam68 (KHDRBS1); in assay [7]; in [8]) were 0.982, 0.106 and 0.972, respectively. The composite Z-score in [1] was 0.17 (inactive).
For `COC(=O)[C@@]1(Cc2ccc(F)cc2)[C@H]2c3cc(C(=O)N4CCCC4)n(CC4CC4)c3C[C@H]2CN1C(=O)c1ccccc1`, the composite z-score in the assay with Albumin (Bos taurus) amounted to 0.87; in assay [2] it was 1.07; in [3] it was 0.416; in [4], 0.765; in [5], 2.99; in assay [6] it was 0.888. Besides, the composite z-score is 1.3 with Sam68 (KHDRBS1), -0.621 in assay [7] and 0.553 in assay [8]. In addition, in assay [1], the composite Z-score is 1.5 (inactive).
`O=C1C2C=CC(C(O)c3ccco3)N(Nc3ccccc3)C2C(=O)N1c1ccccc1` (stereo not given): the composite z-score was 0.507 with Albumin (Bos taurus); -0.153 in assay [2]; -0.141 in assay [3]; 0.757 in assay [4]; 0.467 in assay [5]; -0.102 in assay [6]. The figures for the composite z-score (with Sam68 (KHDRBS1); in assay [7]; in assay [8]) were -0.161, -0.727 and -0.222, respectively. For the same molecule, the composite Z-score in assay [1] is 0.0089 (inactive).
